The full data set covers some 7,900 targets. This sample favours those with a hit. About 0.6% of all pairs of compound and target were hits.
How the values were obtained:
Assay in all cases: log2 fold change, soluble protein after heating vs DMSO (PISA); higher = thermal stabilisation; K562 cells, 10 uM, 30 min; active = over 0.2 and 3.5 SD of the protein, either way, in both replicates (recomputed)
[1] = compound: NC(=O)Nc1cc(-c2cccc(F)c2)sc1C(=O)N[C@H]1CCCNC1
Outline: (§1)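 For each measurement, 10 μM compound was applied for 30 min to K562 cells at 2×10^6 cells/mL. Aliquots were heated for 3 min across 48°C-58°C, pooled, and extracted in PBS with 0.5% NP-40 at 4°C; the supernatant after 21,000xg for 90 min was soluble protein. This was quantified by TMTpro 16plex LC-MS/MS with channel sums equalised, and thermal stability was reported relative to control samples from duplicates, on a log2 fold-change scale.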

[2] = compound: NC1(c2ccc(-c3nc4ccn5c(=O)[nH]nc5c4cc3-c3ccccc3)cc2)CCC1
Outline: as §1

[3] = compound: NCC(=O)Nc1ccc(-n2nc(C(F)(F)F)cc2-c2ccc3c(ccc4ccccc43)c2)cc1
Outline: as §1

[4] = compound: Nc1ccccc1NC(=O)c1ccc(CNC(=O)OCc2cccnc2)cc1 [entinostat]
Outline: as §1

[5] = compound: O=C(CCCCCCNC(=O)c1cnc(N(c2ccccc2)c2ccccc2Cl)nc1)NO [citarinostat]
Outline: as §1

[6] = compound: O=C(O)c1ccc2c(c1)nc(Nc1cccc(Cl)c1)c1ccncc12 [silmitasertib]
Outline: as §1

[7] = compound: c1cc(OCCN2CCCCC2)cc(-c2n[nH]c3ccc(-c4nnc[nH]4)cc23)c1
Outline: as §1

[8] = compound: NC(=O)c1cnc(N[C@@H]2CCCC[C@@H]2N)nc1Nc1cccc(-n2nccn2)c1
Outline: as §1

[9] = compound: O=C(CCCCCCC(=O)Nc1ccccc1)NO [vorinostat]
Outline: as §1

[10] = compound: O=C1NC(=O)C(c2cnc3ccccn23)=C1c1cn2c3c(cc(F)cc13)CN(C(=O)N1CCCCC1)CC2
Outline: as §1

Measured: log2 fold change

H3-3A (UniProt P84243)
inactive: [1] 0.072 | [2] -0.095 | [3] -0.096 | [4] 0.104 | [5] 0.157 | [6] -0.046 | [7] 0.028

GSTT1 (UniProt P30711)
inactive: [8] 0.012 | [2] 0.03 | [3] 0.08 | [9] -0.022 | [5] -0.018 | [6] -0.074 | [10] 0.019 | [7] -0.012

HEATR3 (UniProt Q7Z4Q2)
inactive: [1] 0 | [2] -0.248 | [3] -0.103 | [4] 0.052 | [9] -0.017 | [5] 0.075 | [6] 0.02 | [10] -0.051 | [7] 0.047

HS1BP3 (UniProt Q53T59)
inactive: [1] -0.059 | [8] -0.075 | [3] 0.027 | [4] -0.05 | [5] 0.115 | [10] -0.016 | [7] 0.108

HNRNPUL1 (UniProt M0R247)
inactive: [1] -0.056 | [8] -0.629 | [4] -0.352 | [5] -0.227 | [7] -0.014

FCF1 (UniProt Q9Y324)
UniProt Q9Y324, sequence (Q9Y324 whole entry, looked up): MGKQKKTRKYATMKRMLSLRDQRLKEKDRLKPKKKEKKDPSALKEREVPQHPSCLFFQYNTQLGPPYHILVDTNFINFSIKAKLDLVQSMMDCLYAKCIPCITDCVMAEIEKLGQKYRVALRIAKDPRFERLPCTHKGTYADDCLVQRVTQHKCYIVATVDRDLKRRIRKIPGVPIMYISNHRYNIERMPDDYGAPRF
inactive: [1] 0.244 | [2] 0.097 | [3] 0.36 | [4] 0 | [9] -0.045 | [5] -0.137 | [6] 0.099 | [10] 0.349 | [7] -0.375

GPS2 (UniProt Q13227)
UniProt Q13227, sequence (Q13227 whole entry, looked up): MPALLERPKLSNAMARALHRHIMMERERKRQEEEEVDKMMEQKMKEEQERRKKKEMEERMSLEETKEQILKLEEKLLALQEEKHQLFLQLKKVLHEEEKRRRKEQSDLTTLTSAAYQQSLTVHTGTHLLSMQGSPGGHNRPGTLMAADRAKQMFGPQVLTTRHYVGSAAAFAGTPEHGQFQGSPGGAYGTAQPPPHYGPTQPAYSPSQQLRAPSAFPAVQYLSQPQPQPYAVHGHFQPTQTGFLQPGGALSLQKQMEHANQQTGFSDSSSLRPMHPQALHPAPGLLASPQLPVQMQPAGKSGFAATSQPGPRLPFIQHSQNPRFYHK
inactive: [1] 0.041 | [2] 0.079 | [3] -0.106 | [4] -0.015 | [5] -0.023 | [6] 0.031 | [10] -0.005 | [7] -0.092

HDAC2 (UniProt Q92769)
UniProt Q92769, sequence (Q92769 whole entry, looked up): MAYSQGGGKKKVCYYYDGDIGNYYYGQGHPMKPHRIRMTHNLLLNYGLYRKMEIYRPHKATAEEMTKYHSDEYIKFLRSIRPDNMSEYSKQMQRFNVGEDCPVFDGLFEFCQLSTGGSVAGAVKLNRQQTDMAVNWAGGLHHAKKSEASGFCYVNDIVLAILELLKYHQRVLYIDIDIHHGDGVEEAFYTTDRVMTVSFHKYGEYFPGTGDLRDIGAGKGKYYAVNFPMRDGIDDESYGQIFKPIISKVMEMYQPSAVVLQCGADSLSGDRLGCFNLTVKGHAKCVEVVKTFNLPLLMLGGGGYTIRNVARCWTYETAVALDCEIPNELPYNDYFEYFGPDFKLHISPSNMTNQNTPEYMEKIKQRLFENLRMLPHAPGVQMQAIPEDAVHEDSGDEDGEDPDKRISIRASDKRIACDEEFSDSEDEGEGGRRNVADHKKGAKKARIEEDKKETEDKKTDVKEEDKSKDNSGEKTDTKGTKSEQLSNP
active: [5] 1.04
inactive: [1] -0.01 | [8] -0.037 | [2] -0.013 | [3] -0.039 | [6] 0.04 | [10] -0.021 | [7] -0.041

GGA2 (UniProt Q9UJY4)
inactive: [1] 0.02 | [8] -0.02 | [2] -0.208 | [3] 0.01 | [4] 0.032 | [5] 0.042 | [6] 0.033 | [10] 0.152 | [7] -0.034

IDH3A isoform 2 (UniProt P50213)
inactive: [8] -0.06

HBZ, A0A494C057
inactive: [2] -0.022 | [5] -0.197 | [6] 0.005 | [7] 0.876

GINS2 (UniProt Q9Y248)
UniProt Q9Y248, sequence (Q9Y248 whole entry, looked up): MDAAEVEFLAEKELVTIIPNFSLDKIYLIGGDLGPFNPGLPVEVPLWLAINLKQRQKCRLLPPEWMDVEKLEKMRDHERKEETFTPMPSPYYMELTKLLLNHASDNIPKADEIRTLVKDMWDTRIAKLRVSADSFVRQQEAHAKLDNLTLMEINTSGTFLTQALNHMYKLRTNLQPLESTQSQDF
inactive: [1] -0.086 | [2] -0.024 | [3] 0.022 | [9] -0.01 | [5] 0.028 | [6] -0.031 | [10] -0.163 | [7] -0.026
active: [4] 0.533

FBXO9 (UniProt Q9UK97)
UniProt Q9UK97, sequence (Q9UK97 whole entry, looked up): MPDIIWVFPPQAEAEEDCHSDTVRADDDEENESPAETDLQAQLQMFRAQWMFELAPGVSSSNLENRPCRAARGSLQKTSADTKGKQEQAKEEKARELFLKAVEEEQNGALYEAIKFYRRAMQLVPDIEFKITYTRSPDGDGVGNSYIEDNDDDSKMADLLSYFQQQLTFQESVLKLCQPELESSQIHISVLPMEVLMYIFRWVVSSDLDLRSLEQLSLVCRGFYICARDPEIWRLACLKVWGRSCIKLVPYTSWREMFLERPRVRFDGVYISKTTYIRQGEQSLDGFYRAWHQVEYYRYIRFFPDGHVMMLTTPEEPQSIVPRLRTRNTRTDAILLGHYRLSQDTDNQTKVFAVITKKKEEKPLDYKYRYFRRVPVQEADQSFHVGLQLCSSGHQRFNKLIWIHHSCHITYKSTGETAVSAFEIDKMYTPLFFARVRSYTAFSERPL
inactive: [2] -0.079 | [3] -0.112 | [9] 0.109 | [5] 0.157 | [6] 0.132 | [7] 0.054

GSE1 (UniProt Q14687)
inactive: [3] -0.044

FIZ1 (UniProt Q96SL8)
UniProt Q96SL8, sequence (Q96SL8 whole entry, looked up): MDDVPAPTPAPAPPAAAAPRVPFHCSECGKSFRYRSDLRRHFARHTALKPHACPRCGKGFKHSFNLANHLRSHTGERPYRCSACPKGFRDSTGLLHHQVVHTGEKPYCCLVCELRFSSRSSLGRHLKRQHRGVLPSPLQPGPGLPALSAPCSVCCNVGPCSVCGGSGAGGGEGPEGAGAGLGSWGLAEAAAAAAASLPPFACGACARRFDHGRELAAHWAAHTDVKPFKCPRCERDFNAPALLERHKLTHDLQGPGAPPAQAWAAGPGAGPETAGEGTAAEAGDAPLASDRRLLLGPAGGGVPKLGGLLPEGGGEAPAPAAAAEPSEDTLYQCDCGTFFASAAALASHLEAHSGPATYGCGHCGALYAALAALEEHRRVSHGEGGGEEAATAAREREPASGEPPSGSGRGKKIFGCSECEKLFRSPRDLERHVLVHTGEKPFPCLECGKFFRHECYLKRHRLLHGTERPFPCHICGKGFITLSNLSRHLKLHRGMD
inactive: [1] 0.026 | [2] 0.097 | [3] 0.061 | [4] -0.257 | [9] 0.044 | [5] -0.12 | [6] -0.103 | [10] 0.06 | [7] 0.041

ICMT (UniProt O60725)
UniProt O60725, sequence (O60725 whole entry, looked up): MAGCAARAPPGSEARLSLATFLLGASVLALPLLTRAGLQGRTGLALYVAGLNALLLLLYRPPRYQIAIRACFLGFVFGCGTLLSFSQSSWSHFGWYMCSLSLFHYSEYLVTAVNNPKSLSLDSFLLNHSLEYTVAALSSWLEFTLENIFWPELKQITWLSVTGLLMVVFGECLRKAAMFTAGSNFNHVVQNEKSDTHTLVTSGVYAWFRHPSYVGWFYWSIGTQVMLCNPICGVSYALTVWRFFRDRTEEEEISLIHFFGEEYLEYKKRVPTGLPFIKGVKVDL
inactive: [1] 0.031 | [8] -0.153 | [2] -0.233 | [3] -0.079 | [4] 0.007 | [5] -0.034 | [6] 0.022 | [10] -0.013 | [7] -0.016

FAT1 (UniProt Q14517)
inactive: [1] -0.018 | [2] 0 | [3] -0.075 | [4] 0.015 | [9] -0.04 | [6] 0.176 | [10] -0.051

GDE1 (UniProt Q9NZC3)
inactive: [1] -0.001 | [8] 0.058 | [2] 0.094 | [3] -0.01 | [4] -0.065 | [5] 0.024 | [6] -0.086 | [10] -0.008 | [7] 0.032

HDAC10 (UniProt Q969S8)
inactive: [8] 0.061 | [2] -0.076 | [3] -0.033 | [9] 0.208 | [5] 0.062 | [6] -0.271 | [7] -0.09

GPNMB (UniProt Q14956)
UniProt Q14956, sequence (Q14956 whole entry, looked up): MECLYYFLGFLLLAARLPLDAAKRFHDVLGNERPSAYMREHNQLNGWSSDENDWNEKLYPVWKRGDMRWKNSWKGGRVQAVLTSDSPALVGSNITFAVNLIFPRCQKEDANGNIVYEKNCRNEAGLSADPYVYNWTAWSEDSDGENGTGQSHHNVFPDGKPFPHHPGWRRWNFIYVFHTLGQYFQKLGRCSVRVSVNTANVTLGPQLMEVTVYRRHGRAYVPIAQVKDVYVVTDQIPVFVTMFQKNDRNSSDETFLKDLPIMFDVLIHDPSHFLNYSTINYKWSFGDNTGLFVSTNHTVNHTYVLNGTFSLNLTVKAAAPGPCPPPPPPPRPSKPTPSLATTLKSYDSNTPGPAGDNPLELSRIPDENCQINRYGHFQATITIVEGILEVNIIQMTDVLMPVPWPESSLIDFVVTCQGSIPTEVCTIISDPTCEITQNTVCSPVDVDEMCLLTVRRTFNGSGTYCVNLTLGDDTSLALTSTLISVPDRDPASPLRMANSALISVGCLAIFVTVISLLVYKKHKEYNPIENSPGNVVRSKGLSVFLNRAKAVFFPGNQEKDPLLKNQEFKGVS
inactive: [5] -0.125 | [10] -0.015 | [7] 0.727

HSPA2 (UniProt P54652)
UniProt P54652, sequence (P54652 whole entry, looked up): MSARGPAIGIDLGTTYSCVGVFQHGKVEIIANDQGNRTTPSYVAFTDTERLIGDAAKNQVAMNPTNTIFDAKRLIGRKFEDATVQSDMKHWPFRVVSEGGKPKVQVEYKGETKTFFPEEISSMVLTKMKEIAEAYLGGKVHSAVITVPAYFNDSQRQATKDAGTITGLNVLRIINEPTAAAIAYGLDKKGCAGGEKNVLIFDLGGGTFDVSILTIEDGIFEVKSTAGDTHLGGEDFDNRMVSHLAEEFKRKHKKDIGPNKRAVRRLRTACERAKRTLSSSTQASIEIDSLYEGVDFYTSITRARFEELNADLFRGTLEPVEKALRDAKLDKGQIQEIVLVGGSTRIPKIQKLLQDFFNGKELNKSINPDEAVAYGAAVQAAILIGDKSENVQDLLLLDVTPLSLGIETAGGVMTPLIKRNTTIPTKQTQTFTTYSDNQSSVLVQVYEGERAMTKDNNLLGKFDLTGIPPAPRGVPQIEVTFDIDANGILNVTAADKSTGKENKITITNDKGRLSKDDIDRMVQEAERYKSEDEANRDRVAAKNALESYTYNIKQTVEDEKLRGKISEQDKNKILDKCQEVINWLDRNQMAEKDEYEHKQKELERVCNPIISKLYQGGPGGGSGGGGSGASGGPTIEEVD
inactive: [1] -0.015 | [8] 0.076 | [2] -0.071 | [4] -0.039 | [6] 0.006

GREB1 (UniProt Q4ZG55)
inactive: [1] 0.029 | [8] -0.103 | [3] -0.002 | [4] 0.012 | [10] 0.036

GOLGA6B (UniProt A6NDN3)
UniProt A6NDN3, sequence (A6NDN3 whole entry, looked up): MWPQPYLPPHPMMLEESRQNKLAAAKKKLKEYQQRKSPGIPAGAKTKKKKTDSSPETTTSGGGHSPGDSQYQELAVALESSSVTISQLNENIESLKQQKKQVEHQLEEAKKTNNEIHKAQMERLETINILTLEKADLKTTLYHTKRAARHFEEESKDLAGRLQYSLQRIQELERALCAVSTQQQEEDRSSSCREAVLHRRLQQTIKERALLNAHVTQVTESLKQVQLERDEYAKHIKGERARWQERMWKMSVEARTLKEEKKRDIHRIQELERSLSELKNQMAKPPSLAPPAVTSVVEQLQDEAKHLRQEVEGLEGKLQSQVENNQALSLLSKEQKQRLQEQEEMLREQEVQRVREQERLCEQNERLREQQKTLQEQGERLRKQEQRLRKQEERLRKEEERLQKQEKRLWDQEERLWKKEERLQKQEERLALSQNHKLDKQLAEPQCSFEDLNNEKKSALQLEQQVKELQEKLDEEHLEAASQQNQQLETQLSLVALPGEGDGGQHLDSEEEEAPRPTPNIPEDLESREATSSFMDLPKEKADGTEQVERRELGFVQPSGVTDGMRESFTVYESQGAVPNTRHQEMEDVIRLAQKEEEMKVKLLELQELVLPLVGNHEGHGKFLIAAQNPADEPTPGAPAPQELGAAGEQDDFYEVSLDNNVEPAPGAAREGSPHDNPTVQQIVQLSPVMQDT
inactive: [1] 0.048 | [2] -0.054 | [3] 0.001 | [4] 0.007 | [9] 0.114 | [6] 0.022 | [10] 0.051

GBA2 (UniProt Q9HCG7)
inactive: [1] -0.008 | [8] -0.006 | [2] -0.108 | [3] -0.129 | [4] -0.023 | [5] -0.332 | [6] 0.124 | [10] -0.027 | [7] -0.211

IGF2 isoform 3 (UniProt P01344)
inactive: [3] -0.004

HNRNPK isoform 3 (UniProt P61978)
inactive: [1] -0.06 | [2] 0.052 | [3] -0.182 | [4] 0.023 | [9] 0.035 | [5] -0.009 | [6] 0.028 | [10] 0.159 | [7] -0.102

FMR1 (UniProt Q06787)
inactive: [1] 0.086 | [4] -0.106 | [9] -0.137 | [5] 0.101 | [6] 0.058 | [7] -0.146
active: [2] 0.836

GBE1 (UniProt Q04446)
inactive: [8] -0.11 | [2] -0.214 | [3] -0.07 | [5] 0.09 | [6] 0.031 | [10] -0.049 | [7] -0.057

FGG (UniProt P02679)
inactive: [9] -0.001

GOLGA8R (UniProt I6L899)
inactive: [8] -0.1 | [3] 0.02 | [9] 0.073 | [5] 0.09 | [7] 0.006

HDAC1 (UniProt Q13547)
UniProt Q13547, sequence (Q13547 whole entry, looked up): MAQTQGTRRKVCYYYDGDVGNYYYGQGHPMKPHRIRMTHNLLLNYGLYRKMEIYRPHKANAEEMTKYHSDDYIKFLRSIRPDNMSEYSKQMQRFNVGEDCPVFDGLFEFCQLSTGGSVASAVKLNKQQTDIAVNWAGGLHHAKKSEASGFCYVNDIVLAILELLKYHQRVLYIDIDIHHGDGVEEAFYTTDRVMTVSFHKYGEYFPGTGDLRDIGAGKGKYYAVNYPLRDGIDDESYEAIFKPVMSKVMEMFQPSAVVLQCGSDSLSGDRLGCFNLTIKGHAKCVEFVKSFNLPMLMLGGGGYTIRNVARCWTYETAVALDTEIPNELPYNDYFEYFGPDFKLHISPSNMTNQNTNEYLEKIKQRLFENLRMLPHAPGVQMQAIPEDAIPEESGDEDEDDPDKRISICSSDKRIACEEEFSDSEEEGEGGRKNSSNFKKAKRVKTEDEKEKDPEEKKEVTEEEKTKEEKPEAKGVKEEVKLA
active: [9] 1.79 | [5] 1.52
inactive: [1] -0.015 | [8] 0.128 | [2] -0.017 | [3] 0.006 | [6] 0.06 | [10] -0.03 | [7] 0.003

HDAC7 isoform 5 (UniProt Q8WUI4)
inactive: [1] 0.009 | [8] 0.123 | [2] 0.188 | [3] -0.036 | [9] 0.027 | [5] 0.032 | [6] 0.021 | [10] 0.032 | [7] -0.163
